Results taken from PubChem BioAssay (Tox21).
Values without a mark were called inactive. Inconclusive results are not listed. Where a call stands in place of a potency, no number is given. The source made the active and inactive calls. Unless noted, calls come from the whole dose curve; as a rule, active = well fitted curve in the direction sought with a large enough effect in the repeat runs; inconclusive = weak or mixed curves; inactive = no such curve, though single readings can be large; an effect the other way counts as inactive or inconclusive.

How the values were obtained:
[1] = qHTS assay to identify small molecule antagonists of the estrogen related receptor (ERR) signaling pathway from Tox21 library - cell viability counter screen (AID 1224834); note: nearly all actives have a fitted effect of over 30% in size
Method in brief: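 ERR reporter cells were plated 6 h before compound addition, then exposed to test compounds in DMSO for 17.5 h at 37 C. Viability was read as CellTiter-Fluor fluorescence after a 30-minute incubation at 37 C.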

[2] = target: Luciferin 4-monooxygenase (Photinus pyralis) (UniProt P08659); assay: qHTS assay to identify small molecule inhibitors of firefly luciferase (AID 1224835); note: nearly all actives have a fitted effect of over 25% in size
Sequence of Luciferin 4-monooxygenase (Photinus pyralis) (P08659 whole entry, looked up): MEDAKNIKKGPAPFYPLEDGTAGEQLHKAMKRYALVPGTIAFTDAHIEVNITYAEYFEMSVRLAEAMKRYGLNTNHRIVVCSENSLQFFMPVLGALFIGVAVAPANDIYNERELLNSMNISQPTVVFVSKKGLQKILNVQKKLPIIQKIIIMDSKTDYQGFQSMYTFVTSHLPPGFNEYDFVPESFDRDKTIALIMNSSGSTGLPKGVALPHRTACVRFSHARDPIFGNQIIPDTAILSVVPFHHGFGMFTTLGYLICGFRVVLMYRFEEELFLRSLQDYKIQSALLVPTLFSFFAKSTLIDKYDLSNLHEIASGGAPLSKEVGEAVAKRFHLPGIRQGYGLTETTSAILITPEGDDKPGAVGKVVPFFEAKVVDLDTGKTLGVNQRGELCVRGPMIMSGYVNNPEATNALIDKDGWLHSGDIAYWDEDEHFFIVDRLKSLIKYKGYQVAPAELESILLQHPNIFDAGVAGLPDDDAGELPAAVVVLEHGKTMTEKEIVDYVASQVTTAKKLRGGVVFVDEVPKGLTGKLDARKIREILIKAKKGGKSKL
Method in brief: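 Biochemical qHTS: compounds run as interplate titrations against purified firefly enzyme, with D-luciferin and ATP each at its KM concentration. Light output recorded by CCD imaging.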

[3] = qHTS assay to identify small molecule agonists of the constitutive androstane receptor (CAR) signaling pathway - cell viability counter screen (AID 1224836); note: nearly all actives have a fitted effect of over 45% in size
Method in brief: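 23 h treatment, 37 C, 5% CO2. Cell line: HepG2 stably expressing hCAR with a CYP2B6-2.2kb construct. Co-treatment: PK11195, 0.75 uM final. Read-out: CellTiter-Fluor fluorescence intensity.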

[4] = qHTS assay to identify small molecule antagonists of the constitutive androstane receptor (CAR) signaling pathway - cell viability counter screen (AID 1224837); note: nearly all actives have a fitted effect of over 45% in size
Method in brief: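 HepG2 cells stably expressing hCAR and a CYP2B6-2.2kb reporter were plated and pre-incubated 4 hr at 37 C/5% CO2, then given compounds at 15 concentrations plus 50 nM CITCO (final). After 23 hr, viability was read by CellTiter-Fluor fluorescence.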

[5] = target: Nuclear receptor subfamily 1 group I member 3 (Homo sapiens) (UniProt Q14994); assay: qHTS assay to identify small molecule antagonists of the constitutive androstane receptor (CAR) signaling pathway (AID 1224838); note: nearly all actives have a fitted effect of over 40% in size
Sequence of Nuclear receptor subfamily 1 group I member 3 (Homo sapiens) (Q14994 whole entry, looked up): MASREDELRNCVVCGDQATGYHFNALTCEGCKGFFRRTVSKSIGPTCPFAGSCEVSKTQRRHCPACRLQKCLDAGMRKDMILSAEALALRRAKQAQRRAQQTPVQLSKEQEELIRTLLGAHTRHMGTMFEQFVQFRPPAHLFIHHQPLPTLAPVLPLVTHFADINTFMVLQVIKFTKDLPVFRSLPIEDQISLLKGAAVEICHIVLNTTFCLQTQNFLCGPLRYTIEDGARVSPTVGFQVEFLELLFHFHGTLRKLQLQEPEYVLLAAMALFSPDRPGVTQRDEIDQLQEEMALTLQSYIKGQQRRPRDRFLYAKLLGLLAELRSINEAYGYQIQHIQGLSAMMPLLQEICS
Method in brief: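 HepG2 cells stably co-transfected with hCAR and a CYP2B6-2.2kb luciferase reporter were seeded 4 h before compound addition at 15 concentrations. Cells were stimulated with 50 nM CITCO (final) for 24 h at 37 C; luciferase luminescence was then read.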

[6] = target: Nuclear receptor subfamily 1 group I member 3 (Homo sapiens) (UniProt Q14994); assay: qHTS assay to identify small molecule agonists of the constitutive androstane receptor (CAR) signaling pathway (AID 1224839);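 note: HepG2 cells stably carrying human CAR and a CYP2B6 luciferase reporter; nearly all actives have a fitted effect of over 15% in size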
Method in brief: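 Compounds tested at 15 concentrations on HepG2 cells stably harbouring hCAR and CYP2B6-2.2kb reporter constructs, co-treated with PK11195 (0.75 uM final), 24 h at 37 C; luminescent reporter signal quantified.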

[7] = qHTS assay to identify small molecule antagonists of the estrogen related receptor signaling pathway with the pleiotropic PPARgamma coactivator (PGC) from Tox21 10K library - cell viability counter screen (AID 1224840; active = well fitted cell-killing curve with a large enough effect in the repeat runs, not every such curve was filed as active; note: nearly all actives have a fitted effect of over 40% in size)
Method in brief: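 PGC/ERR cells were seeded at 2,000 cells/well and left 6 hours at 37 C/5% CO2 before pin-tool addition of compounds in DMSO. After 17.5 hours at 37 C, CellTiter-Fluor was added and fluorescence read 30 minutes later.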

[8] = qHTS assay to identify small molecule antagonists of the estrogen related receptor signaling pathway with the pleiotropic PPARgamma coactivator (PGC) from Tox21 10K library (AID 1224841; call rule not given here; note: actives are mostly falling curves and most rising ones were filed inactive; nearly all actives have a fitted effect of over 50% in size)
Method in brief: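 PGC/ERR reporter cells were seeded at 2,000 cells/well and held 6 hours at 37 C/5% CO2 before pin-tool addition of compounds in DMSO. After 18 hours at 37 C, One-Glo was added and luminescence read after 30 minutes at room temperature.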

[9] = qHTS assay to identify small molecule agonists of the estrogen related receptor signaling pathway with the pleiotropic PPARgamma coactivator (PGC) from Tox21 10K library (AID 1224842); note: nearly all actives have a fitted effect of over 15% in size
Method in brief: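 PGC/ERR reporter cell line, 2,000 cells per well, incubated 6 h at 37 C before 23 nL compound in DMSO was added. After 18 h at 37 C, One-Glo luminescence read following 30 min at room temperature.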

[10] = target: Thyrotropin receptor (Homo sapiens) (UniProt P16473); assay: qHTS assay to identify small molecule agonists of the thyroid stimulating hormone receptor (TSHR) signaling pathway (AID 1224843; calls by dose curve; note: nearly all actives have a fitted effect of over 45% in size)
Sequence of Thyrotropin receptor (Homo sapiens) (P16473 whole entry, looked up): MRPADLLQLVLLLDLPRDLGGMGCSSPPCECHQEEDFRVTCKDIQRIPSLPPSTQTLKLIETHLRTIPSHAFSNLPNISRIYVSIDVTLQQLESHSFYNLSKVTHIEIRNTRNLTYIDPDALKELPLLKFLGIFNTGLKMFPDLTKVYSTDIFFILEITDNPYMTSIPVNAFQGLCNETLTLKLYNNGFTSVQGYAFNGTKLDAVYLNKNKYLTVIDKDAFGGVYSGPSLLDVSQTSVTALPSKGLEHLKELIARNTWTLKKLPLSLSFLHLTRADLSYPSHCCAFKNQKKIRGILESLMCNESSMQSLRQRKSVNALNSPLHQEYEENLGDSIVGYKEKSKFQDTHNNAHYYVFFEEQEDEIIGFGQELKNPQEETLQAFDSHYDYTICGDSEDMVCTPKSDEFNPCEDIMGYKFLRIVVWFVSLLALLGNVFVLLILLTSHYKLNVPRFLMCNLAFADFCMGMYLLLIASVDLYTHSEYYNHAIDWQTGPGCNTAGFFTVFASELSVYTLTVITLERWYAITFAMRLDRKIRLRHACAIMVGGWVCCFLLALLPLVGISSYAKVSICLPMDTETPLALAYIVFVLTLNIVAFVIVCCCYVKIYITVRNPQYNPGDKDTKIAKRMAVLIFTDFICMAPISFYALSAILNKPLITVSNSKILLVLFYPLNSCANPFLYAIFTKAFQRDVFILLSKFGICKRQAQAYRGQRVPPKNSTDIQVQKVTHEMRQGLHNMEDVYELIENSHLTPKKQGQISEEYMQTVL
Method in brief: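 Steps: seed 800 TSHR-HEK293 cells per well; add test compound and hold 30 min at ambient temperature; dispense cAMP-d2 then anti-cAMP cryptate; incubate 1 h at ambient; measure fluorescence intensity.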

[11] = qHTS assay to identify small molecule agonists of the hypoxia (HIF-1) signaling pathway - cell viability counter screen (AID 1224844; calls by dose curve; note: nearly all actives have a fitted effect of over 50% in size)
Method in brief: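 HRE-bla ME-180 cells in medium with 0.5% dialyzed FBS were preincubated 5 hrs at 37C, exposed to compounds for 17 hrs, then viability was read as CellTiter-Glo luminescence after 30 min at room temperature, in the reporter wells.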

[12] = qHTS assay to identify small molecule agonists of the hypoxia (HIF-1) signaling pathway (AID 1224846; active = well fitted activation curve with a large enough effect in the signal ratio in the repeat runs, not every such curve was filed as active; the % refers to the signal ratio)
Method in brief: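 HRE-bla ME-180 cells (beta-lactamase reporter under hypoxia response element) were plated at 2,000 cells/well in medium with 0.5% dialyzed FBS, rested 5 hrs, then given compounds in DMSO for 17 hrs at 37C, 5% CO2. Reporter induction was read with CCF4-AM FRET substrate.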

[13] = qHTS assay to identify small molecule agonists of H2AX - cell viability counter screen (AID 1224847; calls by dose curve; note: top concentration of the series differs between compounds; nearly all actives have a fitted effect of over 30% in size)
Method in brief: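 Compounds tested at 15 concentrations were incubated 3 hr at 37C with wild-type CHO-K1 cells; cellular ATP-based luminescence (CellTiter-Glo) indicated viability.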

[14] = qHTS assay to identify small molecule agonists of the estrogen related receptor (ERR) signaling pathway from Tox21 library (AID 1224849; calls by dose curve; note: nearly all actives have a fitted effect of over 15% in size); settings: ERR reporter cell line, ONE-Glo luciferase, 18 h; at 92.4 µM (top of the series) unless noted
Method in brief: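 ERR reporter cell line (NTP) seeded, rested 6 h at 37 C/5% CO2, then pinned with Tox21 compounds in DMSO. After 18 h at 37 C, ONE-Glo luciferase luminescence was read following 30 min at room temperature.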

[15] = qHTS RealTime-Glo MT Cell Viability Assay in HepG2 cells - 24 hour (AID 1224867); note: nearly all actives have a fitted effect of over 50% in size
Method in brief: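 Compound treatment began 5 h after plating HepG2 cells (600/well) with NanoLuc luciferase and prosubstrate. Plates stayed at 37 C for 40 h; luminescence was captured at six time points, 0 h through 40 h.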

[16] = A CellTox Green Cytotoxicity Assay to monitor cytotoxicity in HEK293 cells - 0 hour (AID 1224869); note: nearly all actives have a fitted effect of over 50% in size; note: potency is the fitted concentration of half-maximal effect
Method in brief: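 HEK293 cells premixed with CellTox Green dye were seeded at 600 cells/well and left 5 h at 37 C/5% CO2 before pin transfer of 23 nL compound in DMSO. Fluorescence from dye bound to dead-cell DNA was read during 40 h treatment.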

[17] = qHTS RealTime-Glo MT Cell Viability Assay in HepG2 cells - 40 hour (AID 1224870); note: nearly all actives have a fitted effect of over 50% in size
Method in brief: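 HepG2 cells (600/well) mixed with RealTime-Glo MT reagent, settled 5 h at 37 C/5% CO2 before compound addition. Nonlytic NanoLuc luminescence from viable-cell prosubstrate reduction read repeatedly during 40 h treatment at 37 C.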

[18] = qHTS assay to identify small molecule agonists of H2AX (AID 1224845; active = well fitted activation curve with a large enough effect in the signal ratio in the repeat runs, not every such curve was filed as active; the % refers to the signal ratio)
Method in brief: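 Wild-type CHO-K1 cells, plated overnight, exposed 3hr at 37C to 15 concentrations (0.76% DMSO final). Lysed, then HTRF anti-pH2AX (S139) cryptate and anti-H2AX-d2 antibodies, 24 hr room temperature; 665/620 nm emission read.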

[19] = qHTS assay to identify small molecule antagonists of the estrogen related receptor (ERR) signaling pathway from Tox21 library (AID 1224848); note: nearly all actives have a fitted effect of over 50% in size
Method in brief: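 Luminescent reporter read-out (ONE-Glo) from NTP's ERR cell line after 18 h treatment at 37 C with DMSO-dissolved Tox21 compounds; cells pre-plated 6 h beforehand at 2,000 per well.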

[20] = qHTS RealTime-Glo MT Cell Viability Assay in HEK293 cells - 32 hour (AID 1224868)
Method in brief: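 Quantitative high-throughput screen of the Tox21 10K library in HEK293: cells and RealTime-Glo reagents plated together, compound added at 5 h, luminescence monitored through 40 h at 37 C.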

COC(C)(C)CCC[C@H](C)C/C=C/C(C)=C/C(=O)OC(C)C
Potency [1]: inactive
Potency [2]: inactive
Potency [3]: inactive
Potency [4]: inactive
Potency [5]: inactive
Potency [6]: inactive
Potency [7]: inactive
Potency [8]: inactive
Potency [9]: inactive
Potency [10]: inactive
Potency [11]: inactive
outcome [12]: inactive
Potency [13]: inactive
activity change, positive = activation [14]: -23.3%
Potency [15]: inactive
Potency [16]: inactive
Potency [17]: inactive

O=C(O)COc1ccc(Cl)cc1
Potency [1]: inactive
Potency [2]: inactive
Potency [3]: inactive
Potency [4]: inactive
Potency [5]: inactive
Potency [6]: inactive
Potency [7]: inactive
Potency [8]: inactive
Potency [9]: inactive
Potency [10]: inactive
Potency [18]: inactive
outcome [12]: inactive
Potency [13]: inactive
Potency [19]: inactive
activity change, positive = activation [14]: 1.55%
Potency [15]: inactive
Potency [20]: inactive
Potency [16]: inactive
Potency [17]: inactive

COc1nn(C(=O)NS(=O)(=O)c2ccccc2OC(F)(F)F)c(=O)n1C
Potency [1]: inactive
Potency [2]: inactive
Potency [3]: inactive
Potency [4]: inactive
Potency [5]: inactive
Potency [6]: inactive
Potency [8]: inactive
Potency [10]: inactive
Potency [11]: inactive
Potency [18]: inactive
outcome [12]: inactive
Potency [13]: inactive
activity change, positive = activation [14]: 1.4%
Potency [15]: inactive
Potency [20]: inactive
Potency [16]: 31.7 µM (active)
Potency [17]: inactive

Brc1ccccc1
Potency [1]: inactive
Potency [2]: inactive
Potency [3]: inactive
Potency [4]: inactive
Potency [5]: inactive
Potency [6]: inactive
Potency [7]: inactive
Potency [10]: inactive
Potency [11]: inactive
Potency [18]: inactive
outcome [12]: inactive
Potency [13]: inactive
Potency [20]: inactive
Potency [16]: inactive
Potency [17]: inactive

CC(Cl)Cl
Potency [1]: inactive
Potency [2]: inactive
Potency [3]: inactive
Potency [4]: inactive
Potency [5]: inactive
Potency [6]: inactive
Potency [7]: inactive
Potency [8]: inactive
Potency [10]: inactive
Potency [11]: inactive
Potency [18]: inactive
outcome [12]: inactive
Potency [13]: inactive
Potency [19]: inactive
activity change, positive = activation [14]: -9.34%
Potency [15]: inactive
Potency [16]: inactive
Potency [17]: inactive

COC(=O)C(Br)CBr (stereo not given)
Potency [1]: inactive
Potency [2]: inactive
Potency [3]: inactive
Potency [4]: inactive
Potency [5]: inactive
Potency [6]: inactive
Potency [7]: inactive
Potency [18]: inactive
Potency [13]: inactive
activity change, positive = activation [14]: -11.9%
Potency [15]: inactive
Potency [20]: inactive
Potency [16]: inactive
Potency [17]: inactive

CCOC(=O)CBr
Potency [1]: inactive
Potency [2]: inactive
Potency [3]: inactive
Potency [4]: inactive
Potency [5]: inactive
Potency [6]: inactive
Potency [7]: inactive
Potency [10]: inactive
Potency [11]: inactive
Potency [18]: inactive
outcome [12]: inactive
Potency [13]: inactive
Potency [15]: inactive
Potency [16]: inactive
Potency [17]: inactive
